Reference: the supplement of paper PMC6555819

Columns and labels:
Assay in all cases: PBM binding z-score (relative to random genomic background probes); higher = stronger binding; sequences stand for … in GC…GCGATTGACAGCGTAGAATGAAGG
[1] = test system: FXR:RXRa (NR concentration 270 nM, RXRa partner concentration 90 nM)
Method in brief: (§1)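 On custom Agilent 4×180K arrays, double-stranded probes with 34-nt variable regions carried direct-repeat seeds, single-nucleotide variants, half-site ablations or random human genomic background. Ligand-free nuclear receptor dimers were applied for 1 h, and binding was read with antibodies against each partner (one per run). Binding z-scores come from regression-normalized fluorescence, with the random background probes as reference.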

[2] = test system: LXRa:RXRa (NR concentration 270 nM, RXRa partner concentration 90 nM)
Method in brief: as §1

[3] = test system: LXRa homodimer (NR concentration 270 nM)
Method in brief: as §1

[4] = test system: LXRb:RXRa (NR concentration 270 nM, RXRa partner concentration 90 nM)
Method in brief: as §1

[5] = test system: LXRb homodimer (NR concentration 270 nM)
Method in brief: as §1

[6] = test system: PPARa:RXRa (NR concentration 270 nM, RXRa partner concentration 90 nM)
Method in brief: as §1

[7] = test system: PPARg:RXRa (NR concentration 180 nM, RXRa partner concentration 90 nM)
Method in brief: as §1

[8] = test system: PPARg:RXRa 270nM:90nM, anti-RXR (NR concentration 270 nM, RXRa partner concentration 90 nM)
Method in brief: as §1

[9] = test system: PPARg:RXRa 30nM:10nM, anti-RXR (NR concentration 30 nM, RXRa partner concentration 10 nM)
Method in brief: as §1

[10] = test system: PPARg:RXRa 90nM:30nM, anti-RXR (NR concentration 90 nM, RXRa partner concentration 30 nM)
Method in brief: as §1

Row | Sequence | PBM binding z-score [1] | PBM binding z-score [2] | PBM binding z-score [3] | PBM binding z-score [4] | PBM binding z-score [5] | PBM binding z-score [6] | PBM binding z-score [7] | PBM binding z-score [8] | PBM binding z-score [9] | PBM binding z-score [10]
1 | GATACCGGGTCAGCTAGAGGCCAGAGTATGGAAA | 2.65 | 1.51 | -0.9 | 1.21 | -1.03 | 3.5 | 2.92 | 2.42 | 0.487 | 1.18
2 | TCTGCTAGGTCAACGATGGTCAGCTAATCTGCTA | 3.45 | 2.96 | -0.225 | 1.44 | -0.144 | 3.19 | 2.69 | 3.14 | 1.76 | 2.48
3 | CCTACTGGGCCAAAGGTCATTGAATCCAATGCTC | 4.76 | 5.09 | 3.62 | 4.91 | 0.849 | 6.45 | 11.2 | 9.74 | 10.1 | 10.8
4 | TATCGGAGGACACGAAGGTCAGAGCTTTCCAGAG | 1.17 | 1.65 | 1.08 | 1.14 | -0.0992 | 1.88 | 0.951 | 1.18 | 0.288 | 0.613
5 | TCTGCTAGGTCAACGCTGGTCAGCTAATCTGCTA | 3.47 | 3.1 | -0.234 | 1.74 | -0.356 | 3.27 | 2.09 | 3.24 | 1.85 | 2.54
6 | CCTTACGGGTCAAGTTTATAGCACGGGTGGTACG | 6.15 | 4.11 | 0.444 | 3.48 | 0.604 | 5.14 | 4.2 | 4.22 | 1.91 | 3.06
7 | ATCTCTAGGTAACCAAGTTCATTGAATGCCGAAC | 0.729 | 2.12 | 2.71 | 1.66 | 1.1 | 2.14 | 1.04 | 1.24 | 0.578 | 0.937
8 | ACTATTAGTTGACACGAGGGCAACCGATAGGTTG | 1.1 | 1.04 | 0.219 | 0.64 | 0.129 | 1.21 | 1.06 | 0.472 | 0.354 | 0.356
9 | TCTTGTAGATCAAAGGTTAATAAAGCCGAAGCCT | 1.43 | 1.96 | 0.26 | 2.03 | 0.175 | 4.63 | 7.9 | 7.38 | 7.95 | 8.32
10 | CCTACTGGGCCATCTGGTCATTGATATCAACGTT | -0.161 | -0.364 | -0.126 | -0.0941 | -0.192 | 0.878 | 1.09 | 2.19 | 0.303 | 1.69
11 | GGAAGGAGGGCAAGTTGATAGCAGAGTTTGATGG | 1.04 | 0.798 | 0.562 | 1.5 | 1.47 | 1.92 | 1.2 | 1.53 | 0.406 | 0.957
12 | TTACCAAGGTGAGCTAAGGTCGTTGATCCAACTC | 3.04 | 1.56 | -0.466 | 0.977 | -1.12 | 1.66 | 0.5 | 1.42 | 0.431 | 0.771
13 | GTACCAAAGTGAATAGGTCGTTGATGAGTAGGCG | -0.437 | -0.179 | 0.178 | -0.156 | -0.573 | 0.468 | 0.56 | 0.234 | 0.0456 | -0.0827
14 | ATCTAAAGGTCGACGAGGTGAGTATACACCGTTT | 4.77 | 4.07 | 0.832 | 3.04 | 0.727 | 4.38 | 3.31 | 3.51 | 1.21 | 2.67
15 | CGTCCAAGGTCAGAGACGTCAGTGAATGCCGAGT | 4.49 | 2.77 | -0.161 | 1.87 | -0.32 | 3.7 | 1.97 | 2.41 | 0.132 | 1.48
16 | AGTCAAAGTTCATCTCGGTAACGTAAGATATGCT | 6.81 | 6.1 | 5.38 | 3.79 | 1.92 | 4.76 | 6.02 | 6.19 | 3.18 | 5.22
17 | CGAACTAGGTCATCCAGGACGGTGAATACATTGA | 4.05 | 2.29 | 0.0785 | 1.64 | -0.427 | 4.85 | 7.27 | 6.3 | 3.61 | 5.41
18 | TCTTGTAGTTCAGCAGGTTAAGAAAGCTGGCCAA | 0.786 | 1.15 | 0.28 | 0.805 | 0.146 | 1.5 | -0.802 | 1.61 | 2.42 | 1.86
19 | TCGAGTAGGTTACGGGCATTCAGAATGGCGTCGA | 0.0323 | 0.894 | -0.574 | -0.0129 | -1.41 | 1.33 | 1.14 | 1.54 | 0.893 | 1.06

Row | Sequence | PBM binding z-score [1] | PBM binding z-score [2] | PBM binding z-score [3] | PBM binding z-score [4] | PBM binding z-score [5] | PBM binding z-score [6] | PBM binding z-score [7] | PBM binding z-score [8] | PBM binding z-score [9] | PBM binding z-score [10]
20 | TCAGACAGGTGAAGGTAACACAGGTACGCAGTCG | 1.04 | 1.17 | 0.113 | 1.01 | 0.0867 | 1.53 | 1.29 | 2.67 | 3.9 | 3.28
21 | ATCTCTAAGTAAGACTCAGTTCAGTGAAGAACGC | 0.404 | 0.702 | 0.509 | 0.112 | 0.924 | 0.0114 | -0.0993 | 0.324 | 0.0174 | 0.392
22 | CAGACAGGGTCAGCTAGGCCAGAGTAGGGACGGC | 4.38 | 2.22 | -0.426 | 1.75 | -0.493 | 4.34 | 2.66 | 2.47 | 0.42 | 1.51
23 | TTACCAAGGTGAAACGTCGTTGATGCACGCCTTG | 0.678 | 0.335 | -0.246 | 0.141 | -0.495 | 1.96 | 1.66 | 2.76 | 1.24 | 2.15
24 | TCTTGTAGATCAGAGGTTAAGAAAGCCGAAGCCT | 0.507 | 1.04 | -0.0177 | 1.4 | -0.128 | 2.87 | 4.35 | 5.58 | 4.79 | 5.63
25 | AGAATGAGGTTTTTAAGATCAGGGAATTGCGGTC | -0.295 | -0.436 | -0.308 | -0.234 | -0.216 | 0.0197 | 0.144 | 0.00452 | 0.119 | -0.139
26 | ACTAGCAGGCCAAGTTTGGGTGACTCAAACAAAG | -0.397 | -0.73 | -0.818 | -0.554 | -0.715 | -0.036 | -0.341 | -0.319 | -0.347 | -0.213
27 | ATATGTAGGTTACATCCGGGTCATTAAGGCTATG | 2.39 | 4.11 | 1.5 | 3.09 | 0.566 | 4.35 | 6.02 | 5.08 | 2.66 | 4.28
28 | GCGACTGTGGCAAAGCAGGTTACCATAAGGTTGG | -0.28 | -0.311 | -0.53 | -0.511 | -1.38 | 0.3 | 0.331 | -0.377 | -0.529 | -0.508
29 | CGTCAAAGTTCATCTAAGGTAACGTAAAGCACGC | 6.89 | 6.38 | 4.65 | 4.03 | 2.11 | 4.73 | 4.57 | 5.27 | 2.69 | 4.22
30 | ATCGAGAGGTCGAAGGTGAGTATACCCACCCGAA | 3.03 | 2.43 | -0.396 | 1.74 | -0.284 | 4.07 | 3.99 | 3.99 | 1.81 | 3.84
31 | GCGACTGGGGCAAAGCAGGTTACTATAAGGTTGG | 0.109 | 0.31 | -0.478 | 0.342 | -0.602 | 1.4 | 1.31 | 1.5 | 0.185 | 1.06
32 | TCTTGTAGATCACTAGAGGTTAAGAAAGTGCGCT | 0.684 | 5.11 | 1.63 | 2.67 | 0.128 | 1.88 | -0.00284 | 1.73 | 2.56 | 2.22
33 | ATCTCTAGGTAAAGTTCAGGGAAAGATCGATAGA | 1.49 | 2.4 | 1.88 | 1.58 | 1.03 | 2.86 | 3.53 | 4.62 | 2.77 | 4.35
34 | GCGACTGGGCCAAAGCAGGTTACCATAAGGTTGG | -0.0779 | -0.533 | -0.738 | -0.554 | -1.58 | 0.468 | 0.648 | 0.456 | -0.481 | 0.0774
35 | TCGAGGAGGTTACCAATGGGGCATTCAGCTTTCT | 0.893 | 2.72 | -0.21 | 2.47 | -0.369 | 2.29 | 0.171 | 1.2 | 1.46 | 1.09
36 | TGTATTAGTTGATTAGGGCAACCGAAACAGCGGA | 0.242 | 0.0777 | 0.397 | 0.234 | 1.3 | 0.484 | 0.304 | 0.782 | 0.748 | 0.794
37 | CCCTACGGGTCACTCCAGGTTATAGCATCGGAGT | 5.25 | 7.47 | 2.12 | 5.1 | 0.052 | 4.21 | 2.65 | 3.2 | 0.655 | 1.6
38 | CTCGAACGGTCGGTTGAGGTGAGTATACGGATAA | 0.102 | -0.565 | -0.727 | -0.59 | -0.761 | -0.3 | -0.199 | -0.622 | -0.623 | -0.601
